# Screening results: PubChem BioAssay, National Center for Advancing Translational Sciences (NCATS)
# A selection: hits, their analogues and other compounds. The true share with any hit is near 1%.
# RXFP1 antagonist: qHTS Assay for Antagonists of the Relaxin Receptor RXFP1; 350,000 tested, 0.59% active; activity change, negative = inhibition, % at 57.5 µM; Relaxin receptor 1 (Homo sapiens), Q9HBX9; HEK293-RXFP1, relaxin-stimulated cAMP HTRF, 30 min; hits give low values;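 active = activity change of -60% or lower, but not beyond a set lower limit; inconclusive = change between -60% and -40%, or beyond the set limit; inactive = change above -40%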; also: % is scaled to controls: 0 for no effect and ±100 for the full control effect
# TSHR antag: Antagonists of the Thyroid Stimulating Hormone Receptor: HTS campaign. Thyrotropin receptor (Homo sapiens), P16473. TSHR-expressing cells, TSH-stimulated cAMP HTRF, 2 h; hits give low values. activity change, negative = inhibition, % at 11.5 µM. 330,000 tested, 0.2% active;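 active = activity change below a set negative limit, meaning inhibition stronger than a set level, cut at about -70% in these data; inconclusive = activity change between two set negative limits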; also: % is scaled to controls: 0 for no effect and ±100 for the full control effect
# Target sequence (P16473 whole entry, looked up): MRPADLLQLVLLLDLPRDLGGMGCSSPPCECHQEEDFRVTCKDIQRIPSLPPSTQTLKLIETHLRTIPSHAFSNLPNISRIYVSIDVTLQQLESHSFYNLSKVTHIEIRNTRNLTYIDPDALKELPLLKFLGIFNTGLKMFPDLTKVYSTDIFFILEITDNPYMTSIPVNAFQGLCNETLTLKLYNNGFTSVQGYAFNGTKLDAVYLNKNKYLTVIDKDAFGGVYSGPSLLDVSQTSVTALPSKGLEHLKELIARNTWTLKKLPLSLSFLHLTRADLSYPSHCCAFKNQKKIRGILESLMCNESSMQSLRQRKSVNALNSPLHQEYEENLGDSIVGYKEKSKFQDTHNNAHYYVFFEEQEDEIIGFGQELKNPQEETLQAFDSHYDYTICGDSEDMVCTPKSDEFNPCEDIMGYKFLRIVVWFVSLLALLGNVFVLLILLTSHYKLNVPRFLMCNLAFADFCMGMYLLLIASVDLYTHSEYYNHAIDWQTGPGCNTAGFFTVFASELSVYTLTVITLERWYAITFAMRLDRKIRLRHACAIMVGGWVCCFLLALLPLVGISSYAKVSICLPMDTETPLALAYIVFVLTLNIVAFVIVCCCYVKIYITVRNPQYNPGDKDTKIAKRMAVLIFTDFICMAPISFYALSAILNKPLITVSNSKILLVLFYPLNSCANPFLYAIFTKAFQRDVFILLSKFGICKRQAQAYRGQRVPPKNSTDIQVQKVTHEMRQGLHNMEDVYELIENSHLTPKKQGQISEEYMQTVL
#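 Read-out is FRET at 665 nm (cryptate excitation 337 nm) from a cryptate-tagged anti-cAMP antibody, competed by cell cAMP against cAMP-d2. Compounds are tested on freshly harvested TSHR cells challenged with 4nM TSH (EC80) for 2 hours at 37 deg C.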
# gsp antagonist: qHTS for Antagonists of gsp, the Etiologic Mutation Responsible for Fibrous Dysplasia/McCune-Albright Syndrome: qHTS; gsp-mutant cells, cAMP HTRF, 30 min; Potency, µM (titrated, usually from 76.9 µM), without a hit: at the highest dose activity change, negative = inhibition, actives largely listed as inhibitors; 340,000 tested, 0.4% active; AID 624288, 2012; calls by dose curve; cell line not stated here;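 also: intracellular cAMP measured with PDE inhibitor Ro 20-1724 present during compound exposure; potency is read from the fitted curve at half-maximal effect; % is scaled to controls: 0 for no effect and ±100 for the full control effect; nearly all actives have a fitted effect of over 65% in size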
#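 Cells in G418 medium, seeded 16-24 h, 37C; buffer exchange to DPBS + 1 mM CaCl2, 0.5 mM MgCl2, 0.05% BSA; cpds in DMSO + […] (300 uM stock), 30 min 37C; HTRF cAMP detection.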
# RXFP1 agonist: qHTS Assay for Agonists of the Relaxin Receptor RXFP1; Potency, µM (doses to about 57.5 µM), inactives show top-dose activation, actives largely listed as activators; HEK293T-RXFP1 cAMP TR-FRET, 30 min; response scale: percent of porcine relaxin response, buffer zero; 370,000 tested, 0.3% active; Relaxin receptor 1 (Homo sapiens), Q9HBX9; active = well fitted activation curve with a large enough effect; inconclusive = small, poorly fitted or top-dose-only effect; also: potency is read from the fitted curve at half-maximal effect; % is scaled to controls: 0 for no effect and ±100 for the full control effect; nearly all actives have a fitted effect of over 60% in size
#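 cAMP rise read by TR-FRET after 30 min, 37C compound exposure (up to 58 uM) in RXFP1-transfected HEK293 cells with Ro 20174 present. EC50 from Hill-equation fits, with 29 nM porcine relaxin as 100% and buffer as basal.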
# gsp agonist: qHTS for Agonist of gsp, the Etiologic Mutation Responsible for Fibrous Dysplasia/McCune-Albright Syndrome: qHTS | Potency, µM (top dose mostly 76.9 µM), for the others: top-dose activation (cAMP increase), usual class: activators | AID 624287, 2012 | gsp mutant cells, cAMP HTRF, 30 min | 340,000 tested, 0.13% active; active = well fitted activation curve with a large enough effect; inconclusive = small, poorly fitted or top-dose-only effect, or another doubt; inactive = no such curve, though single readings can be large or run the other way; cell line not stated here;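 also: phosphodiesterase inhibitor Ro 20-1724 added with compounds to block cAMP breakdown; potency is read from the fitted curve at half-maximal effect; nearly all actives have a fitted effect of over 60% in size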
#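 Cells stably selected in G418 were plated at 2000/well, grown 16-24 hr, then given compounds in DMSO with the PDE inhibitor […] (300 uM solution added) for 30 min at 37C; cAMP was read by HTRF.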
# * hit, by the source's call; ? = inconclusive; nt = not tested or not shown; [ ] = another dose, or the depositor's remark.
SMILES,RXFP1 antagonist,TSHR antag,gsp antagonist,RXFP1 agonist,gsp agonist
Cc1cc(C(=O)NCc2cccs2)ccc1[N+](=O)[O-],-4.5,12.0,-2.1%,0.0%,8.4%
COc1ccccc1C(=O)Nc1nnc(S(=O)(=O)N(C)c2ccc(Cl)cc2)s1,-2.6,nt,nt,-0.3%,nt
Cc1ccc(NC(=O)Cn2nnc(C(=O)NCc3ccc4c(c3)OCO4)c2N)cc1,-19.5,14.3,?,2.6%,?
Nc1c(C(=O)NCc2ccc3c(c2)OCO3)nnn1CC(=O)Nc1ccc(Br)cc1,?,-114.4*,-1.9%,-1.6%,2.3%
CCc1ccc(CNC(=O)Cn2nc(C)n3c(cc4cc(C)ccc43)c2=O)cc1,-6.7,nt,nt,-0.5%,nt
CNc1snc(C)c1C(=O)OC(C)C(=O)Nc1ccccc1 (stereo not given),-8.8,-4.6,-0.9%,2.6%,-26.5%
O=C(CCCn1c(=S)[nH]c2cc3c(cc2c1=O)OCO3)N1CCN(c2ccccc2)CC1,-13.6,-14.8,20.9%,0.9%,-0.4%
COc1ccc([N+](=O)[O-])cc1NC(=O)COC(=O)Cc1cc(OC)c(OC)c(OC)c1,2.3,8.5,50.1µM*,1.3%,6.7%
Cc1ccccc1/C=C1\Sc2ccc(C(=O)N3CCN(c4ccccn4)CC3)cc2N(C)C1=O,-5.1,-26.0,?,0.1%,-53.3%
Cc1ccc(S(=O)Cc2ccc(C(=O)NC3CCCCCC3)o2)cc1 (stereo not given),nt,nt,nt,1.7%,nt
CC12CCC(C(=O)N(CSC(=S)N/N=C\c3ccccc3Cl)C1=O)C2(C)C (stereo not given),-64.7*,-4.0,-13.3%,-0.1%,0.1%[15.4 µM]
C/C(=N\Nc1cc(C)nc(-c2ccccc2O)n1)c1ccccc1,-6.4,-48.4,-8.5%,-0.6%,-13.1%
COc1ccc(C[C@@H]2OC3(C=CC(=O)C=C3)O[C@H]2Cc2ccc(OC)cc2)cc1,-92.0*,nt,-10.3%,nt,-14.1%
O=C(c1ccccc1O)N1N=C(c2ccccc2)CC1(O)C(F)(F)F (stereo not given),-76.2*,-0.7,1.4%,-0.6%,-94.0%
COc1cc2[nH]c(C(=O)Nc3ccc(F)cc3)cc2c(OC)c1OC,nt,-77.7*,nt,1.7%,nt
CC(C)(C)OC(=O)N[C@@H](Cc1ccccc1)c1nnc(S(=O)(=O)Cc2ccccc2)o1,nt,-32.3,nt,-0.3%,nt
O=C(Nc1ccc(OC(F)F)cc1)c1ncc(Cl)c(Cl)c1Cl,-8.1,-4.6,11.2µM*,0.8%,-8.8%[15.4 µM]
COc1ccc(CCN2C(=O)C(O)=C(C(=O)c3ccco3)C2c2cccs2)cc1OC (stereo not given),16.0,56.0,31.9%,?,17.8µM*
Cc1cc(C)cc(N(CC(=O)NCc2ccco2)C(=O)c2snc(C(N)=O)c2N)c1,-60.2*,10.4,-12.3%,-1.0%,-63.2%
COc1ccc(NC(=O)CCn2c(=S)[nH]c3ccccc3c2=O)cc1OC,-73.7*,-2.1,21.0%,16.1%,?
Cc1ccc(-c2nn(-c3ccc(F)cc3)c3c2cnc2cc(F)c(F)cc23)cc1,nt,nt,nt,4.8%,nt
Cc1nn2cc(-c3ccc(OC(C)C)cc3)nc2s1,-14.3,nt,nt,-4.9%,nt
Cc1nc2c(-c3ccccc3)c(C)[nH]n2c(=O)c1Cc1ccc(Br)cc1,-22.0,nt,nt,3.1%,nt
Cc1ccc(N(C(=O)c2snc(C(N)=O)c2N)C(C(=O)NCC2CCCO2)c2ccc(C)o2)c(C)c1 (stereo not given),-63.4*,4.6,-19.9%,2.3%,0.6%[15.4 µM]
N#Cc1c(N)nc(SCC(=O)OCc2ccccc2)c(C#N)c1-c1ccco1,6.8,-78.5*,4.3%,1.8%,25.1%
COc1ccc(CCn2c(=N)c(C(=O)NCC3CCCO3)cc3c(=O)n4cccc(C)c4nc32)cc1 (stereo not given),-0.9,-10.4,5.1%,17.8µM*,?
COc1ccc(C(CC(=O)Nc2ccc(F)c(Cl)c2)N2Cc3ccccc3C2=O)cc1OC (stereo not given),nt,nt,nt,-0.7%,nt
O=C(Nc1nnc(S(=O)(=O)N2CCCC2)s1)c1ccccc1F,-8.1,-102.9*,-13.7%,14.6%,25.6%
